# High-throughput results as filed in PubChem BioAssay.
# RE007 growth inh: less growth of the S. pombe RE007 Vpr strain; Potency, µM (top dose mostly 92.2 µM), hits mostly inhibitors; S. pombe RE007 Vpr strain, BacTiter-Glo ATP luminescence, 24 h; 0.21% of 360,000 active; active = well fitted falling curve with a large enough effect; inconclusive = small, poorly fitted or top-dose-only effect; inactive = no such curve, though single readings can be large or run the other way; also: nearly all actives have a fitted effect of over 50% in size
#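 Fission yeast RE007 carrying one integrated HIV-1 vpr copy, seeded at OD 0.01 in PMG+AL medium with 23 nL pinned compound. Grown 24 h at 30 degrees; viability read by BacTiter-Glo luminescence after 5 min.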
# LmPK inhibitor: LmPK (Leishmania mexicana) enzyme inhibition; purified LmPK, Kinase-Glo ATP luminescence, 1 h; Potency, µM (top dose mostly 57.5 µM), hits mostly inhibitors; 0.37% of 290,000 active
# Target sequence (Q27686 whole entry, looked up): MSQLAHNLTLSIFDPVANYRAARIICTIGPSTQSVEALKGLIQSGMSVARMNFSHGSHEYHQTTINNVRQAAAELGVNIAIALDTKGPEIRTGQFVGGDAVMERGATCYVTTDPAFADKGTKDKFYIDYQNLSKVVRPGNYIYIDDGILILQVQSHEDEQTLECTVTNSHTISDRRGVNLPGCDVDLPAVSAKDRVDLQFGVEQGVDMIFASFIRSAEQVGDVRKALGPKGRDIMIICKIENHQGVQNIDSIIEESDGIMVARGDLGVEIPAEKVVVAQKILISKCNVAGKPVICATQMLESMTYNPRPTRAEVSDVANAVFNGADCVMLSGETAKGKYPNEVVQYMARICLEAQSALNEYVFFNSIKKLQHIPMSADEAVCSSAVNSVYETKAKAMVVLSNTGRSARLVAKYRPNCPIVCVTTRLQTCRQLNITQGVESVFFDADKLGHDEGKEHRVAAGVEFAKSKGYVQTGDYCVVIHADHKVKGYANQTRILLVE
#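 Purified LmPK (0.1 nM) with 0.5 mM PEP and 0.1 mM ADP in imidazole buffer pH 7.2 with MgCl2/KCl, 1 h at room temperature. ATP formed was read by luciferase luminescence and normalized to no-enzyme and uninhibited controls.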
# Tb PYK inh: inhibitors of Trypanosoma brucei pyruvate kinase. AID 624173. TbPYK enzyme, Kinase-Glo Plus ATP luminescence, 45 min. Potency, µM (titrated, usually from 76.8 µM), actives largely listed as inhibitors. 0.12% of 410,000 active. Q57TT1; also: nearly all actives have a fitted effect of over 50% in size
#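 Screened from lowest to highest concentration, compounds were pinned into TbPYK/substrate mixtures, and ADP (130 uM final) was added. Plates sat at room temperature for 45 min prior to Kinase-Glo Plus detection by luminescence.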
# FBPA Giardia inh: blocks Giardia fructose-bisphosphate aldolase activity; purified Giardia FBPA; Potency, µM (series often up to 59.6 µM), actives largely listed as inhibitors; 0.71% of 290,000 active; A8B2U2; AID 2451; also: nearly all actives have a fitted effect of over 55% in size
#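 Giardia FBPA (40 nM reagent) was preincubated 10 min at RT with compound (up to 57.5 uM final), then substrate plus GAPDH/TPI/NAD/arsenate coupling system with diaphorase/resazurin was added; resorufin fluorescence (525/598 nm) was read after 20 min.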
# Cycloheximide cs: counter-screen for Shiga toxin inhibitors: cycloheximide protein synthesis inhibition; cell reporter, cycloheximide protein synthesis inhibition counterscreen; AID 2314; 12% of 300,000 active; max response, %; in the data active = max response mostly above about 13%, no sharp cut-off; inactive = mostly below about 14%; also: read at 38.3 µM for the half of the compounds with a filed dose
# Shiga toxin inh: Shiga toxin inhibition. Vero cells, Shiga toxin protein synthesis inhibition reporter. inhibition, % at 38.7 µM. 9.2% of 290,000 active; in the data active = inhibition mostly above about 28%, no sharp cut-off; inactive = mostly below about 43%
# A number is an active result; 0 = inactive; ? = inconclusive; - = not tested or not shown; [ ] = another dose, or the depositor's remark. Many of the other results were omitted from the sample, so hits are more common in it than they were. Unless noted, calls follow the shape of the dose curve; as a rule, active = well fitted curve in the direction sought with a large enough effect; inconclusive = small, poorly fitted or top-dose-only effect, or another doubt; inactive = no such curve, though single readings can be large; an effect the other way counts as inactive or inconclusive.
SMILES,RE007 growth inh,LmPK inhibitor,Tb PYK inh,FBPA Giardia inh,Cycloheximide cs,Shiga toxin inh
COc1cc(C)ccc1OCc1cc(C(=O)NCCN2CCOCC2)no1,0,0,0,0,67.1,76.5
NS(=O)(=O)c1ccc(N=Nc2c(O)c(C(=O)O)cc3ccccc23)cc1,-,0,0,?,0,0
N/C(=N\OC(=O)COc1ccccc1)c1ccccn1,0,0,0,0,33.9,65.7
CSc1c(CC(=O)Nc2ccccc2)n(C)c2ccccc12,0,0,0,0,0,0
O=C(Nc1ccc(F)cc1)NC1CCCCCCC1,0,0,0,0,61,108
COc1ccc(C(=O)Nc2ccc([N+](=O)[O-])cn2)c(OC)c1,0,0,0,0,36,107
CC1CCCCN1C(=O)Cc1ccc(Cl)cc1 (configuration not stated),0,0,0,0,14,0
CCc1ccc(OCC(=O)O/N=C(\N)Cc2ccc([N+](=O)[O-])cc2)cc1,0,0,0,0,0,0
COC(=O)COc1cccc(NC(=O)COc2ccccc2)c1,0,0,0,0,0,0
CCSc1cc(C)nc2c(-c3ccccc3)cnn12,0,0,0,0,52,69
CCc1nnc(NC(=O)CN2CCN(S(C)(=O)=O)CC2)s1,0,0,0,?,0,0
C/C(=N\NC(=O)CSc1nc(C)cc(C)n1)c1ccc2c(c1)OCCO2,0,0[11.5 µM],0,0,38,84
NC(=O)CSCc1nc2ccccc2s1,0,0,0,0,84,0
Cn1c(CC(=O)Nc2ccccc2)cc2ccccc21,0,0,0,0,40,46
CCCn1cnc2cc(NC(=O)c3ccco3)ccc21,0,0,0,0,63,80
COC(=O)c1ccc(-c2nc3cc(Cl)c(N)cc3s2)cc1,0,?,0,?,48,106
CCCCN(C(=O)CC1CCCC1)c1c(N)n(Cc2ccccc2)c(=O)[nH]c1=O,0,-,0,-,-,-
O=C(NC1CCCCCCC1)c1ccc(F)cc1,0,0,0,0,46,71
CC(NCc1ccc(F)cc1)C(=O)NC1CCCCC1 (configuration not stated),0,0,0,0,7.1,53
COC(=O)Cc1[nH]n(-c2ccccc2)c(=O)c1C(C)=Nc1ccccc1,0,0,0,0,0,0
COc1cc(C)ccc1OCc1cc(C(=O)N(C)CCCN2CCOCC2)no1,0,0,0,0,54.7,95.9
C=C1C(=O)OC2CC1C(OC(C)=O)CC(C)=CCCC(C)=CCC[C@@]2(C)O (some centres not stated),-,-,-,0,-,-
Cc1ccc(O)c(C2=Nc3ccccc3N=C(c3ccco3)C2)c1,0,0,0,0,24,0
CN(C(=O)c1ccccn1)c1nnc(-c2cnccn2)s1,0,0,0,0,40,0
Cc1cccc(-c2cnc(C(O)c3ccc(-c4ccccc4)cc3)[nH]2)c1 (configuration not stated),0,-,0,-,-,-
SMILES,RE007 growth inh,LmPK inhibitor,Tb PYK inh,FBPA Giardia inh,Cycloheximide cs,Shiga toxin inh
CC(C)C[C@H](NC(=O)[C@@H](Cc1c[nH]c2ccccc12)NC(=O)[C@H](Cc1ccc(O)cc1)NC(=O)[C@H](CO)NC(=O)[C@H](Cc1c[nH]c2ccccc12)NC(=O)[C@H](Cc1cnc[nH]1)NC(=O)[C@@H]1CCC(=O)N1)C(=O)N[C@@H](CCCN=C(N)N)C(=O)N1CCC[C@H]1C(=O)NCC(N)=O,-,-,-,0,0,0
Cc1ccc(-c2csc(NC(=O)CSc3nc(C)cc(=O)[nH]3)n2)cc1,0,0,0,0,30.7,0
Cc1cccc(-c2nnc(NC(=O)c3ccco3)s2)c1,0,0,0,-,21,0
Cc1ccc(C(=O)N2CCCC2(C)C(=O)NCC(C)C)cc1F (configuration not stated),0,-,0,-,-,-
CCOc1cc(N2CCOCC2)c(OCC)cc1NC(=O)c1ccc2ccccc2n1,0,0,0,?,28,53
CCN(CC)c1ncnc2c1cnn2-c1cc(Cl)ccc1C,-,-,0,-,-,-
Cc1c(C(=O)Nc2nccs2)oc2ccc(F)cc12,0,-,0,-,-,-
Nc1ccc(NC(=O)NC2CCCCC2)cc1[N+](=O)[O-],0,0,0,0,33,65
C=CCSc1cc(C)nc2c(-c3ccccc3)cnn12,0,0,0,0,63,80
CN(C(=O)c1cccnc1)c1nnc(-c2cnccn2)s1,0,0,0,0,27,0
O=C(COc1ccc(Cl)cc1[N+](=O)[O-])NC1CCCCC1,0,0,0,0,24,71
O=C(N/N=C/C=C/c1ccc2c(c1)OCO2)C(O)c1ccccc1 (configuration not stated),0,0,0,0,0,47
COc1ccc(CN=C2NN=C(c3ccccc3)CS2)cc1,0,0[11.5 µM],0,0,48,101
C/C(=N\NC(=O)c1ccncc1)c1cccc(NC(=O)c2ccc(C(C)(C)C)cc2)c1,0,0,0,-,27,66
CCOc1cc(/C=C(\CC(=O)O)c2nc3ccccc3s2)ccc1OC,0,0,0,0,0,0
CN1CCc2c1nc1ccccc1c2N (tested in a mixture with another compound),0,0,0,0,0,0
[O-][N+](=Cc1c(Cl)cccc1Cl)CC1(O)CCCCC1,0,-,0,-,-,-
COC(=O)c1ccc(C(NC(=O)OCc2ccccc2)/C(C)=C/[C@@H](C)C(=O)NCCO)cc1 (some centres not stated),-,-,-,0,-,-
Oc1[nH]c2ccccc2c1C=Nc1ccc2c(c1)OCCO2,0,?,0,0,32,0
CCOc1ccc2cc(C#N)c(=O)oc2c1,-,-,-,0,0,0
C/C(=N/NC(=O)c1cccs1)c1c(C)[nH]n(-c2nc3ccccc3s2)c1=O,?,20µM,?,0,0,0
CC1(C)CC(=O)c2sc(NS(C)(=O)=O)nc2C1,0,0,0,0,0,0
O=C(Nc1ccc2nsnc2c1)NC1CCCCC1,0,0,0,?,50,0
COCCOC(=O)c1c(NC(=O)COC(=O)Cc2cccc(OC)c2)sc(C(N)=O)c1C,0,0,0,-,0,0
N/C(Cc1nc2ccccc2s1)=N\O,0,0,0,0,31,108
SMILES,RE007 growth inh,LmPK inhibitor,Tb PYK inh,FBPA Giardia inh,Cycloheximide cs,Shiga toxin inh
Cc1ccc(-n2cnnn2)cc1Cl,0,0,0,0,0,0
CCn1c(CNC(=O)c2ccc(F)cc2)cc2ccccc21,0,0,0,0,30,0
COc1ccc(C(=O)/C(Br)=C/C(=O)O)cc1,-,-,0,-,-,-
Cc1ccc(NC(=O)c2ccco2)c(OCc2cc(=O)n3cc(C)sc3n2)c1,-,-,0,-,-,-
CN(C)c1ccc(CNC(=O)c2cnc3sc(N4CCOCC4)nn3c2=O)cc1,-,-,0,-,-,-
Cc1nnc2c(Nc3cccc(O)c3)nc3ccccc3n12,-,-,0,-,-,-
COc1ccc(C(=O)NCc2ccc3c(c2)cc(C)n3C)cc1,0,0,0,0,0,0
Cc1ccc(C)c(NC(=O)CN2C(=O)C3(SCC(=O)N3c3ccc(C)c(C)c3)c3ccccc32)c1 (configuration not stated),-,-,0,-,-,-
COc1ccc2oc(C(=O)NCCC(C)C)c(C)c2c1,0,0,0,0,58,0
